# Data taken from PubChem BioAssay (Tox21).
# Several values for one entry are separate records, joined by “and”; a condition that tells them apart may be missing. Identical values can stand only once. Records with an inconclusive call do not appear. Where a call stands in place of a potency, no number is given. Where a structure was tested more than once in an assay, its records may differ in their call. Activity calls are given as the source filed them. Unless noted, calls come from the whole dose curve; as a rule, active = well fitted curve in the direction sought with a large enough effect in the repeat runs; inconclusive = weak or mixed curves; inactive = no such curve, though single readings can be large; an effect the other way counts as inactive or inconclusive.
# Tests used:
# [1] = A CellTox Green Cytotoxicity Assay to monitor cytotoxicity in HEK293 cells - 32 hour (AID 1224881); note: nearly all actives have a fitted effect of over 40% in size; note: potency is the fitted concentration of half-maximal effect
# How it was run: (§1)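 Fluorescence intensity, read at 0, 8, 16, 24, 32 and 40 h of compound treatment, reflected dye binding to DNA of dead HEK293 cells; compounds (23 nL, DMSO) were added 5 h after plating cells with reagent.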
# [2] = A CellTox Green Cytotoxicity Assay to monitor cytotoxicity in HepG2 cells - 0 hour (AID 1224882); note: nearly all actives have a fitted effect of over 35% in size; note: potency is the fitted concentration of half-maximal effect
# How it was run: (§2)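 Using 1536-well format, dye-containing HepG2 suspension was seeded, allowed 5 h at 37 C/5% CO2, dosed by pintool with compounds, positive and negative controls, and imaged for fluorescence across 40 h.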
# [3] = A CellTox Green Cytotoxicity Assay to monitor cytotoxicity in HepG2 cells - 32 hour (AID 1224883); note: nearly all actives have a fitted effect of over 50% in size; note: potency is the fitted concentration of half-maximal effect
# How it was run: as §2
# [4] = A CellTox Green Cytotoxicity Assay to monitor cytotoxicity in HEK293 cells - 8 hour (AID 1224884); note: nearly all actives have a fitted effect of over 35% in size; note: potency is the fitted concentration of half-maximal effect
# How it was run: as §1
# [5] = qHTS RealTime-Glo MT Cell Viability Assay in HepG2 cells - 16 hour (AID 1224885); note: nearly all actives have a fitted effect of over 50% in size; note: potency is the fitted concentration of half-maximal effect
# How it was run: (§3)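 HepG2 cells (600/well) were dispensed with RealTime-Glo reagents, incubated 5 h at 37 °C, then treated with compounds in DMSO for up to 40 h. Nonlytic NanoLuc luminescence reflecting viable cells was read at each stated time point.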
# [6] = qHTS RealTime-Glo MT Cell Viability Assay in HEK293 cells - 24 hour (AID 1224886); note: nearly all actives have a fitted effect of over 50% in size; note: potency is the fitted concentration of half-maximal effect
# How it was run: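 HEK293 cells seeded with NanoLuc/prosubstrate reagent, rested 5 h at 37 C, then dosed and kept at 37 C up to 40 h. Nonlytic real-time luminescence from viable cells read at 0, 8, 16, 24, 32 and 40 h.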
# [7] = A CellTox Green Cytotoxicity Assay to monitor cytotoxicity in HEK293 cells - 16 hour (AID 1224888); note: nearly all actives have a fitted effect of over 35% in size; note: potency is the fitted concentration of half-maximal effect
# How it was run: as §1
# [8] = qHTS RealTime-Glo MT Cell Viability Assay in HepG2 cells - 0 hour (AID 1224889); note: nearly all actives have a fitted effect of over 50% in size; note: potency is the fitted concentration of half-maximal effect
# How it was run: as §3
# [9] = A CellTox Green Cytotoxicity Assay to monitor cytotoxicity in HepG2 cells - 8 hour (AID 1224890); note: nearly all actives have a fitted effect of over 45% in size; note: potency is the fitted concentration of half-maximal effect
# How it was run: as §2
# [10] = qHTS assay to identify small molecule antagonists of the estrogen receptor alpha (ER-alpha) signaling pathway using the BG1 cell line in the presence of 0.1 nM 17-beta-estradiol - cell viability counter screen (AID 1259241); note: nearly all actives have a fitted effect of over 40% in size
# How it was run: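 Viability in VM7Luc4E2 cells after 22 hr compound exposure under 0.1 nM 17beta-estradiol stimulation, by CellTiter-Fluor.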
# [11] = qHTS assay to identify small molecule antagonists of the androgen receptor (AR) signaling pathway using the MDA cell line in the presence of 0.5 nM R1881 - cell viability counter screen (AID 1259242); note: nearly all actives have a fitted effect of over 45% in size; note: potency is the fitted concentration of half-maximal effect
# How it was run: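 Viability of MDA-kb2 cells was multiplexed with the luciferase AR readout; after 16 hr with compounds and R1881 at 0.5 nM final, CellTiter-Fluor fluorescence was recorded.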
# [12] = target: Estrogen receptor (Homo sapiens) (UniProt P03372); test: qHTS assay to identify small molecule antagonists of the estrogen receptor alpha (ER-alpha) signaling pathway using the BG1 cell line in the presence of 0.1 nM 17-beta-estradiol (AID 1259244); note: nearly all actives have a fitted effect of over 50% in size
# Estrogen receptor (Homo sapiens), sequence (P03372 whole entry, looked up): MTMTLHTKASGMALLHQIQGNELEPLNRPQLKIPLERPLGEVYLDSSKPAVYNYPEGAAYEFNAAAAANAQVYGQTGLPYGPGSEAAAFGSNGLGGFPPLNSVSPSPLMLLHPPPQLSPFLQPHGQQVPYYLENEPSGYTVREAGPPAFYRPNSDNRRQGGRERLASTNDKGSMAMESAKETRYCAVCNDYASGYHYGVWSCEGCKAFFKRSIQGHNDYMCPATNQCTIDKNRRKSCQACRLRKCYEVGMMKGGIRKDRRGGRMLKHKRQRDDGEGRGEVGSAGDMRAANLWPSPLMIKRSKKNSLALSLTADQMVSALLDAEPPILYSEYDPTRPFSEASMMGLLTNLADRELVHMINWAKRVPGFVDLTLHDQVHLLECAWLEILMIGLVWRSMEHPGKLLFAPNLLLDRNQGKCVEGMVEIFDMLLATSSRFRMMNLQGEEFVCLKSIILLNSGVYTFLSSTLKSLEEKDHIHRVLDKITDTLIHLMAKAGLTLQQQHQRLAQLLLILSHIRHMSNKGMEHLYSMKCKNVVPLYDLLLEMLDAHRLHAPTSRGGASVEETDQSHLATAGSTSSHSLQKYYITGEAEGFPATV
# How it was run: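 Estradiol at 0.1 nM (final) stimulates the endogenous ER-alpha of VM7Luc4E2 cells carrying an ERE-driven luciferase; compounds are co-incubated 22 h at 37C and luciferase output quantified by luminescence.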
# [13] = qHTS assay to identify small molecule phospholipidosis (PLD) inducers (AID 1259344; active = well fitted curve in the direction sought with a large enough effect; an effect the other way counts as inactive or inconclusive; note: potency is the fitted concentration of half-maximal effect)
# How it was run: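 HepG2 cells on collagen I, attached 4 h at 37 C, were co-treated with compound and LipidTOX Red dye for 24 h at 37 C, then fixed with paraformaldehyde plus Hoechst 33342 and imaged by high-content microscopy for phospholipid accumulation.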
# [14] = qHTS assay to identify small molecule HDAC inhibitors (AID 1259364);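 note: wild-type HCT-116 cells with endogenous class I/II HDAC activity; top concentration of the series differs between compounds; nearly all actives have a fitted effect of over 45% in size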
# How it was run: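 Read-out: luminescence of HDAC-Glo I/II reagent, 30 min RT, reflecting class I/II deacetylase activity in whole HCT-116 cells pre-exposed 2 h to DMSO-dissolved compounds.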
# [15] = qHTS assay to identify small molecule HDAC inhibitors - cell viability counter screen (AID 1259365)
# How it was run: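 Cytotoxicity was gauged in wild-type HCT-116 cells after a brief 2hr treatment with DMSO-dissolved compounds at 37C and 5% CO2, using CellTiter-Glo luminescence developed for 30min at room temperature.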
# [16] = qHTS assay to identify small molecule agonists of the sonic hedgehog signaling (Shh) pathway - cell viability counter screen (AID 1259366); note: nearly all actives have a fitted effect of over 50% in size; note: potency is the fitted concentration of half-maximal effect
# How it was run: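 Stable Gli1-Luc NIH/3T3 clone, 2,000 cells/well. Compound exposure 24hr at 37C. Read-out: CellTiter-Fluor fluorescence.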
# [17] = qHTS assay to identify small molecule antagonists of the sonic hedgehog signaling (Shh) pathway - cell viability counter screen (AID 1259367); note: nearly all actives have a fitted effect of over 55% in size; note: potency is the fitted concentration of half-maximal effect
# How it was run: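 NIH/3T3-derived Gli1-Luc reporter cells (2,000 per well) rested 4 hr at 37 C, then received DMSO compounds plus conditioned medium. After 23 hr of treatment, CellTiter-Fluor was added for 1 hr at 37C and fluorescence read.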
# [18] = qHTS assay to identify small molecule agonists of the sonic hedgehog signaling (Shh) pathway (AID 1259368; calls by dose curve;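 note: NIH/3T3-derived 3T3Gli1-Luc cells carrying a stable Gli1-driven firefly luciferase reporter; series mostly up to about 92 µM; nearly all actives have a fitted effect of over 15% in size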)
# How it was run: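 A Gli1 transcriptional response element controlled firefly luciferase in 3T3Gli1-Luc cells. Compounds and a positive control were added 4 hr after plating, and cells were incubated a further 24 hr at 37 C before luminescence detection.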
# [19] = qHTS RealTime-Glo MT Cell Viability Assay in HEK293 cells - 8 hour (AID 1224887); note: nearly all actives have a fitted effect of over 50% in size; note: potency is the fitted concentration of half-maximal effect
# How it was run: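 Viable HEK293 cells reduce a cell-permeant prosubstrate; the product diffuses out and is consumed by NanoLuc in the medium to give light. Compounds went in after a 5 h incubation and plates were read over the treatment course.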
Compound,Potency [1],Potency [2],Potency [3],Potency [4],Potency [5],Potency [6],Potency [7],Potency [8],Potency [9],Potency [10],Potency [11],Potency [12],Potency [13],Potency [14],outcome [15],Potency [16],Potency [17],Potency [18],Potency [19]
CC(=O)O[C@]1(C(C)=O)CC[C@H]2[C@@H]3C=C(C)C4=CC(=O)CC[C@]4(C)[C@H]3CC[C@@]21C,inactive,inactive,inactive,inactive,inactive,19.5 µM (active),inactive,347 nM (active) and 952 nM (active),inactive,inactive,inactive,inactive,inactive,inactive,inactive,inactive,inactive,inactive,
CC1(C)O[C@@H]2C[C@H]3[C@@H]4C[C@H](F)C5=CC(=O)C=C[C@]5(C)[C@@]4(F)[C@@H](O)C[C@]3(C)[C@]2(C(=O)CO)O1,inactive,inactive,inactive,inactive,inactive,inactive,inactive,3.89 µM (active) and 9.52 µM (active),inactive,,inactive,inactive,inactive,inactive,inactive,inactive,inactive,inactive,inactive
[O-]/[N+](=N\O)c1ccccc1,inactive,inactive,inactive,inactive,inactive,inactive,inactive,inactive,inactive,,inactive,inactive,,,inactive,inactive,inactive,inactive,inactive
O=C1OC2(c3ccccc31)c1cc(I)c(O)c(I)c1Oc1c2cc(I)c(O)c1I,11.8 µM (active) [middle of 4 runs],11.8 µM (active) [middle of 4 runs],13.3 µM (active) [middle of 4 runs],13.3 µM (active) [middle of 4 runs],39 µM (active) and 27.9 µM (active),49.1 µM (active) and inactive,13.3 µM (active) [middle of 4 runs],12.3 µM (active) [middle of 4 runs],11.8 µM (active) [middle of 4 runs],,9.71 µM (active) [middle of 4 runs],,inactive,inactive,,15.5 µM (active) [middle of 4 runs],15.5 µM (active) [middle of 4 runs],inactive,49.1 µM (active) and inactive
NC[C@H](O)c1ccc(O)c(O)c1,inactive,inactive,inactive,inactive,inactive,inactive,inactive,inactive,inactive,,inactive,,inactive,inactive,inactive,inactive,inactive,inactive,inactive
CCCCCCOCCOCCO,inactive,inactive,inactive,inactive,inactive,inactive,inactive,inactive,inactive,,inactive,,,inactive,inactive,inactive,inactive,inactive,inactive
C1CN(SSN2CCOCC2)CCO1,48.5 µM (active) and inactive,inactive,inactive,inactive,inactive,inactive,inactive,inactive,inactive,inactive,inactive,inactive,,inactive,inactive,53.9 µM (active) and 48.6 µM (active),48.1 µM (active) and 61.1 µM (active),inactive,
Nc1ccc(N)c(Cl)c1,inactive and 27.5 µM (active),inactive and 38.9 µM (active),inactive and 43.6 µM (active),inactive and 27.5 µM (active),inactive and 43.6 µM (active),inactive,,inactive,inactive and 38.9 µM (active),,inactive,,,inactive,inactive,61 µM (active),,inactive,21.8 µM (active) and 43.6 µM (active)
O=C(O)COCCN1CCN(C(c2ccccc2)c2ccc(Cl)cc2)CC1 (configuration not stated),inactive,inactive,inactive,inactive,inactive,inactive,inactive,inactive,inactive,inactive,inactive,inactive,inactive,inactive,inactive,inactive,inactive,inactive,
CCOC(=O)C(C)Oc1ccc(Oc2cnc3cc(Cl)ccc3n2)cc1 (configuration not stated),inactive,inactive,inactive,inactive,inactive,22.4 µM (active) and 36.4 µM (active),inactive,inactive,inactive,,inactive,inactive,,inactive,inactive,inactive,inactive,inactive,
C[C@]12C=CC(=O)C=C1CC[C@H]1[C@@H]3C[C@@H](O)[C@](O)(C(=O)CO)[C@@]3(C)C[C@H](O)[C@@]12F,inactive,inactive,inactive,inactive,inactive,inactive,inactive,21.9 µM (active),inactive,,inactive,inactive,inactive,inactive,inactive,inactive,inactive,inactive,
CN(C)CCCN1c2ccccc2Sc2ccc(Cl)cc21,43.6 µM (active),inactive,24.5 µM (active) and 23.9 µM (active),54.9 µM (active) and inactive,49 µM (active) and 23.9 µM (active),24.5 µM (active) and 23.9 µM (active),54.9 µM (active) and 26.8 µM (active),,inactive,,61.1 µM (active),,3.16 µM (active),,inactive,30.6 µM (active) and 23.7 µM (active),61.1 µM (active),inactive,
Nc1ccc(O)c(N)c1,inactive,inactive,inactive,inactive,inactive,inactive,inactive,inactive,inactive,,inactive,inactive,,inactive,inactive,,,inactive,
C=CCCCCCCCCCC,inactive,inactive,inactive,inactive,inactive,inactive,inactive,inactive,inactive,inactive,inactive,,,inactive,inactive,inactive,inactive,inactive,
COc1ccc(C(=O)c2ccccc2O)c(O)c1,,inactive,inactive,inactive,inactive,inactive,inactive,inactive,inactive,,inactive,,inactive,inactive,inactive,inactive,inactive,inactive,
